Screening results: PubChem BioAssay, several laboratories
EBV LMP1 NFkB – inhibitors of Epstein-Barr LMP1-induced NF-kappaB reporter; LMP1-induced NF-kappaB luciferase reporter cells, luminescence; inhibition, % at 12.5 µM; hit rate 0.69% among 350,000; AID 504558; in the data active = inhibition above about 41%; inconclusive = no clear call, values can overlap the other calls;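 also: 0% = neutral control wells and 100% = reference inhibitor control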
PAX8 reporter – lowers PAX8-driven luciferase in RMG-I cells; AID 652154; inhibition, % at 12.6 µM; RMG-I TPO-luciferase reporter, SteadyGlo, 24 h; hit rate 1.2% among 360,000;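 active = mean replicate inhibition at least 60% with every replicate also reaching 60%; inconclusive = only one of the two criteria is met; inactive = mean below 60% and not all replicates reaching 60%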;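 also: luciferase light reporting Pax8 driven TPO promoter activity; plate controls were median of neutral control wells for no effect and mitoxantrone controls for full effect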
EWS-Fli inh – blocks EWS/Fli oncoprotein-driven transcription; inhibition, % at 12.6 µM; A673 NR0B1-luciferase reporter, viability-normalised; AID 651661; hit rate 0.67% among 350,000;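 active = mean inhibition of at least 50% after viability correction, with every replicate also passing that limit; inconclusive = mean reaches 50% but only one of two replicates passes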;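 also: firefly luciferase signal divided by Alamar Blue viability fluorescence both relative to DMSO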
TROY signal inh – inhibitors of TROY-dependent NF-kB signaling. Q293 LMP1-TROYcd NF-kB luciferase reporter, 4 h. inhibition, % at 10 µM. hit rate 0.98% among 360,000;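 active = compounds whose plate-normalised and pattern-corrected inhibition of the luciferase reporter signal at the single screening dose is 50% or more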
TWEAK Fn14 block – TWEAK-Fn14 signaling inhibition | TWEAK-stimulated Fn14 reporter cells, luciferase luminescence, 8 h | inhibition, % at 10 µM | hit rate 2% among 360,000 | AID 1159606; in the data active = inhibition above about 50%
LGR2 inh – inhibitors of bursicon-induced Drosophila LGR2 receptor cAMP signaling; HEK293 LGR2, CRE-luciferase, bursicon-stimulated, 4 h; hit rate 0.35% among 380,000; inhibition, % at 9.99 µM; AID 720647;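 active = drop in luminescence signal, shown as inhibition above about 50% in the replicate tests, limit read from the data, passing the limit was not always enough; inconclusive = probably only some replicates passing the limit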;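 also: agonist challenge used bursicon conditioned medium at about half maximal strength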
Numbers without * were called inactive; ? = inconclusive; / = no result given. Rows were chosen to be rich in hits. Some 3.1% of all compounds tested hit in one or more screens of this group.

SMILES | EBV LMP1 NFkB | PAX8 reporter | EWS-Fli inh | TROY signal inh | TWEAK Fn14 block | LGR2 inh
CC(C)Cn1c(N)c(S(=O)(=O)c2cccs2)c2nc3ccccc3nc21 | -1 | / | / | 67* | 41 | /
Cc1ccc(S(=O)(=O)N[C@@H]2CC[C@H](CCn3cc(C4(O)CCCC4)nn3)O[C@@H]2CO)cc1 | / | -6 | -7 | / | / | -18
CO[C@H]1CN(C)C(=O)c2ccc(NC(C)=O)cc2OC[C@@H](C)N(C(=O)CC2CC2)C[C@H]1C | / | 4 | -4 | / | / | 3
CN1CCN(c2ccc(NC(=S)NC(=O)c3cccc4c(Br)cccc34)cc2)CC1 | 0 | -14 | -10 | -16 | -40 | -9
CN(C)c1ccc(CNc2ccc3c(c2)ncn3C(C)(C)C)cc1 | -7 | -8 | 1 | 87* | 58* | 5
Cc1nc2c(-c3ccccc3)cnn2c(N)c1-c1ccccc1 | 3 | -132 | 41 | 77* | 98* | 57*
O=C(CSc1nc2ccccc2s1)Nc1ccc(Cl)c(S(=O)(=O)N2CCOCC2)c1 | 21 | 21 | / | 30 | 65* | 0
COc1ccc(-c2ccc3c(c2)S(=O)(=O)c2cccc(C(=O)NCCOc4ccccc4Cl)c2C3=O)cc1OC | -80 | -9 | 58* | 54* | 7 | 11
Cc1ccc2oc(Nc3nc(C)c(C)c(C)n3)nc2c1 | -12 | -119 | -111 | -53 | -18 | -62
O=C(C1CC1)N1CCCCN2[C@H](CO)[C@@H](c3ccc(C#CC4(O)CCCC4)cc3)[C@@H]2C1 | / | -18 | 3 | / | / | /
Cc1ccc(-c2ccc([C@H]3[C@H]4CN(S(=O)(=O)c5cccc(C)c5)CCCCN4[C@H]3CO)cc2)cc1 | / | -22 | 1 | / | / | /
COc1ccc2nc(C)cc(Sc3nc4ccccc4s3)c2c1 | 30 | 69* | -35 | 35 | 88* | 4
Cc1ccccc1S(=O)(=O)N1CCCCN2[C@H](CO)[C@H](c3ccc(-c4cncnc4)cc3)[C@@H]2C1 | / | -16 | / | / | / | 10
C[C@@H]1CCCCO[C@@H](CN(C)S(=O)(=O)c2cn(C)cn2)[C@@H](C)CN([C@@H](C)CO)C(=O)c2cc(NS(C)(=O)=O)ccc2O1 | / | / | -6 | / | / | -12
Clc1ccc(C(c2nnnn2C2CCCC2)N2CCN(c3nc4ccccc4s3)CC2)cc1 (stereo not drawn) | -5 | 5 | / | 59* | 74* | 7
c1ccc(N2CCN(Cc3ccnc4ccccc34)CC2)cc1 | 15 | / | / | -9 | 6 | /
C[C@H](CO)N1C[C@H](C)[C@H](CN(C)C(=O)Nc2ccc(C(F)(F)F)cc2)Oc2ccc(NC(=O)Nc3cccc4ccccc34)cc2C1=O | / | / | -6 | / | / | 12
CCn1c2ccccc2c2cc(N)ccc21 | 2 | / | / | -2 | -8 | /
CCOc1ccc2nc(NC(=O)c3ccc(OCC4CCCO4)cc3)sc2c1 (stereo not drawn) | 2 | -64 | -42 | 49 | 62* | -41
CO[C@@H]1CN(C)C(=O)c2ccc(NC(=O)c3ccccc3F)cc2OC[C@H](C)N(CC2CCOCC2)C[C@@H]1C | / | 1 | 2 | / | / | 7
CC(=O)OCCCNc1cc(Sc2ccc(Cl)cc2)c2nonc2c1[N+](=O)[O-] | 27 | 4 | -1 | 51* | 79* | ?
O=C(N[C@H]1CC[C@@H](CCNC(=O)C2CCOCC2)O[C@@H]1CO)c1ccncc1 | / | -1 | 3 | / | / | 14
CN(CC(=O)Nc1cccc(F)c1)CC(=O)N(C)CC(=O)Nc1ccccc1Br | 73* | 17 | 0 | 7 | -11 | 3
COc1ccccc1S(=O)(=O)N1CC[C@@H]2[C@@H](CO)N(C)c3ccc(-c4ccccc4)cc3[C@@H]21 | / | ? | -5 | / | / | 15
COc1ccc(N(C(=O)CCC(=O)Nc2cc(C)on2)C(C(=O)NC2CCCC2)c2ccco2)cc1 (stereo not drawn) | -9 | 4 | 4 | -21 | -3 | /
SMILES | EBV LMP1 NFkB | PAX8 reporter | EWS-Fli inh | TROY signal inh | TWEAK Fn14 block | LGR2 inh
C[C@@H]1CN([C@H](C)CO)C(=O)c2cc(NS(=O)(=O)c3ccccc3)ccc2O[C@@H](C)CCCCO[C@@H]1CN(C)Cc1ccc(C(F)(F)F)cc1 | / | 102* | 1 | / | / | 19
CC(=O)N1CCN(c2nnc(-c3ccc(C)cc3)c3ccccc23)CC1 | -9 | 16 | -1 | 52* | 1 | 1
CO[C@@H]1CN(C)C(=O)c2cc(NC(C)=O)ccc2OC[C@@H](C)N(C(=O)CN2CCOCC2)C[C@H]1C | / | / | -2 | / | / | 8
Cc1ccc(NC(=O)C(=O)Nc2ccccn2)cc1 | 56* | 2 | ? | 57* | 86* | 93*
CCOC(=O)C1(CCOc2ccccc2)CCN(Cc2cccc(F)c2)CC1 | 5 | 15 | 18 | 11 | -8 | /
Cn1nc(-c2ccccn2)nc2c(=O)n(C)c(=O)nc1-2 | 14 | 105* | 37 | 57* | 102* | 103*
C[C@H]1CCCCO[C@H](CN(C)C(=O)Nc2ccc(F)cc2)[C@@H](C)CN([C@@H](C)CO)C(=O)c2cc(NS(=O)(=O)c3ccc(F)cc3)ccc2O1 | / | 67* | 17 | / | / | 12
COc1ccc2nc(NC(=S)NC(=O)c3ccco3)sc2c1 | -3 | -408 | / | 51* | 49 | -28
C=C1C(=O)[C@]23C[C@H]1CCC2[C@]1(C)CCC[C@@](C)(C(=O)O)C1C[C@@H]3O (stereo partly drawn) | / | 117* | 40 | 59* | 97* | 25
CC(C)Sc1nc(SCC(=O)NCc2ccco2)c2c3c(sc2n1)COC(C)(C)C3 | -63 | / | / | 79* | 79* | /
COc1ccc(NC(=O)CSc2nnc(-c3cccc(O)c3)o2)cc1 | 6 | -102 | -47 | -27 | 4 | -7
C[C@@H]1CCCCO[C@H](CN(C)Cc2ccc3c(c2)OCO3)[C@H](C)CN([C@@H](C)CO)C(=O)c2cc(NC(=O)Nc3ccccc3)ccc2O1 | / | 14 | 0 | / | / | -3
COc1ccc(N=CC2=C(O)c3ccccc3C2=O)c(OC)c1 | 57* | / | / | 83* | 102* | /
COc1ccc(OC)c(S(=O)(=O)Nc2ccc3c(c2)OCCO3)c1 | 27 | -19 | 16 | 76* | 84* | 11
C[C@H]1CN([C@@H](C)CO)C(=O)c2cc(C#Cc3ccccc3F)cnc2O[C@H]1CN(C)C(=O)Cc1ccccc1 | / | / | -2 | / | / | -12
C[C@@H]1CN([C@H](C)CO)C(=O)c2cc(NS(=O)(=O)c3ccc(Cl)cc3)ccc2O[C@@H](C)CCCCO[C@H]1CN(C)C(=O)Nc1ccc(F)cc1 | / | 67* | 2 | / | / | 20
CC1C(=O)N(Cc2ccccc2F)c2ccccc2N1C(=O)c1c(F)cccc1F (stereo not drawn) | 4 | 18 | 4 | 30 | 32 | 28
N#Cc1c(-c2cccs2)nc(SCc2ccc(Cl)cc2)[nH]c1=O | -11 | 5 | -1 | 74* | 14 | -12
COc1cc2c(c3oc(-c4ccccc4)cc(=O)c13)C=CC(C)(C)O2 | 10 | / | 26 | 19 | 64* | -4
COc1ccc(CC2=C(O)c3ccccc3C(=O)C2=O)cc1 | -10 | -39 | -6 | 17 | 33 | 8
COc1ccc(-c2oc3ncnc(NCCN4CCOCC4)c3c2-c2ccc(OC)cc2)cc1 | 48* | / | / | 16 | 33 | /
COc1cc(/C=N/NC(N)=S)ccc1OCc1ccc(C)cc1 | -10 | 75* | -28 | -16 | 13 | -21
